From PubChem BioAssay (NCI)
About 79,000 compounds went through this panel and 15% of them were active in at least one assay; those are over-represented in the sample as a whole. Values without a mark were called inactive. The source made the active and inactive calls. No stated cut-off is given here; in the data, active means growth inhibition above about 70%; inactive means the rest.

Columns and labels:
[1] = NCI Yeast Anticancer Drug Screen. Data for the wt1 strain (AID 149);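 further: 0% = growth of vehicle-treated wt1 cultures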; conditions: S. cerevisiae wt1 strain (SPY 50644) growth inhibition, stronger effect = higher value
How it was run: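 Readout: yeast growth inhibition, normalised to vehicle controls, in the wt1 strain exposed to test compounds.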

[2] = NCI Yeast Anticancer Drug Screen. Data for the rad50EPP+ strain (AID 151);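 further: 0% = growth of vehicle-treated control cultures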; conditions: S. cerevisiae rad50 mutant strain, stronger effect = higher value
How it was run: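 Growth inhibition read against vehicle controls in rad50EPP+ yeast, a strain altered in DNA damage repair, after compound exposure.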

[3] = NCI Yeast Anticancer Drug Screen. Data for the mgt1 strain (AID 153); conditions: S. cerevisiae mgt1 mutant growth inhibition, stronger effect = higher value
How it was run: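 mgt1 yeast grown with test compound; read-out is growth inhibition versus vehicle-treated cultures.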

[4] = NCI Yeast Anticancer Drug Screen. Data for the rad50 strain (AID 155);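 further: 0% = growth of vehicle-only cultures of the same strain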; conditions: S. cerevisiae rad50 strain growth inhibition, stronger effect = higher value
How it was run: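 Compounds were tested on a yeast strain with an engineered DNA damage repair alteration; the reported value is growth inhibition normalised to vehicle treatment.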

[5] = NCI Yeast Anticancer Drug Screen. Data for the mec2-1 strain (AID 157); conditions: S. cerevisiae mec2-1 strain, stronger effect = higher value
How it was run: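 Yeast mec2-1 mutant treated with compound. Readout: growth inhibition vs vehicle controls.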

[6] = NCI Yeast Anticancer Drug Screen. Data for the rad14 strain (AID 159);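 further: 0% = growth of vehicle-treated control cultures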; conditions: S. cerevisiae rad14 strain growth inhibition, stronger effect = higher value
How it was run: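 Compound-treated yeast with a defined DNA-repair lesion; growth inhibition normalised to vehicle-treated cultures.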

[7] = NCI Yeast Anticancer Drug Screen. Data for the sgs1 mgt1 strain (AID 161);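 further: 0% = growth of cultures given vehicle only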; conditions: S. cerevisiae sgs1 mgt1 strain, stronger effect = higher value
How it was run: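 Inhibition of yeast growth, normalised to vehicle-treated controls, is reported for a strain bearing genetic alterations in DNA damage repair.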

[8] = NCI Yeast Anticancer Drug Screen. Data for the CLN2oe strain (AID 163);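 further: 0% = growth of vehicle-only control cultures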; conditions: S. cerevisiae CLN2oe strain, stronger effect = higher value
How it was run: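 Read-out: yeast growth inhibition, expressed relative to vehicle-only controls. The strain bears an engineered cell-cycle alteration.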

[9] = NCI Yeast Anticancer Drug Screen. Data for the cln2 rad14 strain (AID 165);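 further: 0% = growth equal to vehicle treated cultures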; conditions: S. cerevisiae cln2 rad14 strain, stronger effect = higher value
How it was run: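 cln2 rad14 yeast strain; compound exposure; growth inhibition read vs vehicle controls.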

[10] = NCI Yeast Anticancer Drug Screen. Data for the bub3 strain (AID 167); conditions: S. cerevisiae bub3 mutant strain, stronger effect = higher value
How it was run: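 Growth of a checkpoint-deficient yeast mutant is measured after compound exposure. Values represent inhibition relative to vehicle.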

[11] = NCI Yeast Anticancer Drug Screen. Data for the wt2 strain (AID 169);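 further: 0% = growth of vehicle-treated yeast cultures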; conditions: S. cerevisiae wt2 strain growth inhibition, stronger effect = higher value
How it was run: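 Read-out: growth inhibition versus vehicle-treated control cultures after compound exposure of the yeast strain.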

[12] = NCI Yeast Anticancer Drug Screen. Data for the mlh1 strain (AID 171);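 further: 0% = growth of vehicle-treated control cultures of the same strain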; conditions: S. cerevisiae mlh1 strain growth inhibition, stronger effect = higher value
How it was run: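 Read-out: growth inhibition versus vehicle controls. Strain: engineered yeast with a defined DNA repair or cell cycle defect, compound-treated.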

[13] = NCI Yeast Anticancer Drug Screen. Data for the sgs1 strain (AID 173);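 further: 0% = growth of vehicle-only control cultures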; conditions: S. cerevisiae sgs1 mutant, stronger effect = higher value
How it was run: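 Read-out: yeast growth inhibition relative to vehicle controls, following compound exposure of a strain with a defined DNA repair/cell cycle alteration.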

[14] = NCI Yeast Anticancer Drug Screen. Data for the mlh1 rad18 strain (AID 175); conditions: S. cerevisiae mlh1 rad18 strain growth inhibition, stronger effect = higher value
How it was run: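 Yeast w/ defined DNA-repair lesions; compound exposure; growth vs vehicle controls → % inhibition.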

[15] = NCI Yeast Anticancer Drug Screen. Data for the rad18 strain (AID 177); conditions: S. cerevisiae rad18 mutant growth inhibition, stronger effect = higher value
How it was run: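 Readout: growth inhibition vs vehicle controls. Cells: genetically altered yeast strain, DNA repair defect.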

[16] = at 5.0 µM (retest, dose inferred, filed as 0.5)
[17] = at 50.0 µM (retest, dose inferred, filed as 5.0)

CSC(=Nc1ccccc1)N(c1ccccc1)c1nc(=[N+](C)C)ss1
growth inhibition ([1]; at 1.2 µM): -2% | growth inhibition ([1]; at 3.7 µM): 7% | growth inhibition ([1]; at 11.0 µM): 54% | growth inhibition ([1]; at 33.0 µM): 93% (active) | growth inhibition ([1]; at 100.0 µM): 98% (active) | growth inhibition ([2]; at 1.2 µM): -1% | growth inhibition ([2]; at 3.7 µM): -5% | growth inhibition ([2]; at 11.0 µM): 23% | growth inhibition ([2]; at 33.0 µM): 87% (active) | growth inhibition ([2]; at 100.0 µM): 97% (active) | growth inhibition ([3]; at 1.2 µM): 2% | growth inhibition ([3]; at 3.7 µM): 7% | growth inhibition ([3]; at 11.0 µM): 84% (active) | growth inhibition ([3]; at 33.0 µM): 98% (active) | growth inhibition ([3]; at 100.0 µM): 99% (active) | growth inhibition ([4]; at 1.2 µM): 3% | growth inhibition ([4]; at 3.7 µM): 13% | growth inhibition [4, 16]: 56% | growth inhibition ([4]; at 11.0 µM): 93% (active) | growth inhibition ([4]; at 33.0 µM): 98% (active) | growth inhibition [4, 17]: 99% (active) | growth inhibition ([4]; at 50.0 µM): 98.4% (active) | growth inhibition ([4]; at 100.0 µM): 99% (active) | growth inhibition ([5]; at 1.2 µM): 2% | growth inhibition ([5]; at 3.7 µM): 9% | growth inhibition [5, 16]: 26% | growth inhibition ([5]; at 11.0 µM): 80% (active) | growth inhibition ([5]; at 33.0 µM): 97% (active) | growth inhibition [5, 17]: 99% (active) | growth inhibition ([5]; at 50.0 µM): 99.3% (active) | growth inhibition ([5]; at 100.0 µM): 99% (active) | growth inhibition ([6]; at 1.2 µM): -5% | growth inhibition ([6]; at 3.7 µM): 7% | growth inhibition ([6]; at 11.0 µM): 92% (active) | growth inhibition ([6]; at 33.0 µM): 99% (active) | growth inhibition ([6]; at 100.0 µM): 99% (active) | growth inhibition [7, 16]: 58% | growth inhibition [7, 17]: 99% (active) | growth inhibition ([7]; at 50.0 µM): 98.6% (active) | growth inhibition ([8]; at 1.2 µM): -12% | growth inhibition ([8]; at 3.7 µM): -11% | growth inhibition ([8]; at 11.0 µM): 14% | growth inhibition ([8]; at 33.0 µM): 80% (active) | growth inhibition ([8]; at 100.0 µM): 98% (active) | growth inhibition [9, 16]: -1% | growth inhibition [9, 17]: 98% (active) | growth inhibition ([9]; at 50.0 µM): 93.4% (active) | growth inhibition ([10]; at 1.2 µM): 1% | growth inhibition ([10]; at 3.7 µM): 22% | growth inhibition [10, 16]: 37% | growth inhibition ([10]; at 11.0 µM): 85% (active) | growth inhibition ([10]; at 33.0 µM): 93% (active) | growth inhibition [10, 17]: 98% (active) | growth inhibition ([10]; at 50.0 µM): 98.5% (active) | growth inhibition ([10]; at 100.0 µM): 99% (active) | growth inhibition ([11]; at 1.2 µM): 0% | growth inhibition ([11]; at 3.7 µM): 17% | growth inhibition ([11]; at 11.0 µM): 87% (active) | growth inhibition ([11]; at 33.0 µM): 97% (active) | growth inhibition ([11]; at 100.0 µM): 99% (active) | growth inhibition ([12]; at 1.2 µM): -1% | growth inhibition ([12]; at 3.7 µM): 10% | growth inhibition ([12]; at 11.0 µM): 88% (active) | growth inhibition ([12]; at 33.0 µM): 99% (active) | growth inhibition ([12]; at 100.0 µM): 99% (active) | growth inhibition ([13]; at 1.2 µM): 3% | growth inhibition ([13]; at 3.7 µM): 24% | growth inhibition ([13]; at 11.0 µM): 91% (active) | growth inhibition ([13]; at 33.0 µM): 98% (active) | growth inhibition ([13]; at 100.0 µM): 99% (active) | growth inhibition [14, 16]: 44% | growth inhibition [14, 17]: 98% (active) | growth inhibition ([14]; at 50.0 µM): 98.6% (active) | growth inhibition ([15]; at 1.2 µM): 4% | growth inhibition ([15]; at 3.7 µM): 34% | growth inhibition ([15]; at 11.0 µM): 93% (active) | growth inhibition ([15]; at 33.0 µM): 98% (active) | growth inhibition ([15]; at 100.0 µM): 98% (active)

CC[C@@]1(O)C(=O)OCc2c1cc1n(c2=O)Cc2cc3c(NC(=O)CN)cccc3nc2-1
growth inhibition ([1]; at 1.2 µM): 1% | growth inhibition ([1]; at 3.7 µM): -1% | growth inhibition ([1]; at 11.0 µM): -2% | growth inhibition ([1]; at 33.0 µM): -3% | growth inhibition ([1]; at 100.0 µM): 0% | growth inhibition ([2]; at 1.2 µM): -4% | growth inhibition ([2]; at 3.7 µM): 2% | growth inhibition ([2]; at 11.0 µM): 6% | growth inhibition ([2]; at 33.0 µM): 19% | growth inhibition ([2]; at 100.0 µM): 49% | growth inhibition ([3]; at 1.2 µM): -3% | growth inhibition ([3]; at 3.7 µM): 1% | growth inhibition ([3]; at 11.0 µM): 0% | growth inhibition ([3]; at 33.0 µM): -1% | growth inhibition ([3]; at 100.0 µM): -3% | growth inhibition ([4]; at 1.2 µM): 8% | growth inhibition ([4]; at 3.7 µM): 21% | growth inhibition [4, 16]: 1% | growth inhibition ([4]; at 11.0 µM): 54% | growth inhibition ([4]; at 33.0 µM): 79% (active) | growth inhibition [4, 17]: 72% (active) | growth inhibition ([4]; at 50.0 µM): 88.2% (active) | growth inhibition ([4]; at 100.0 µM): 88% (active) | growth inhibition ([5]; at 1.2 µM): -3% | growth inhibition ([5]; at 3.7 µM): -4% | growth inhibition [5, 16]: -9% | growth inhibition ([5]; at 11.0 µM): -3% | growth inhibition ([5]; at 33.0 µM): 1% | growth inhibition [5, 17]: -5% | growth inhibition ([5]; at 50.0 µM): -11.8% | growth inhibition ([5]; at 100.0 µM): 19% | growth inhibition [7, 16]: -11% | growth inhibition [7, 17]: -3% | growth inhibition ([7]; at 50.0 µM): -1.65% | growth inhibition ([8]; at 1.2 µM): 0% | growth inhibition ([8]; at 3.7 µM): -2% | growth inhibition ([8]; at 11.0 µM): -1% | growth inhibition ([8]; at 33.0 µM): -2% | growth inhibition ([8]; at 100.0 µM): 0% | growth inhibition [9, 16]: -35% | growth inhibition [9, 17]: -26% | growth inhibition ([9]; at 50.0 µM): 26.9% | growth inhibition ([11]; at 1.2 µM): -1% | growth inhibition ([11]; at 3.7 µM): 1% | growth inhibition ([11]; at 11.0 µM): 0% | growth inhibition ([11]; at 33.0 µM): -1% | growth inhibition ([11]; at 100.0 µM): 0% | growth inhibition ([12]; at 1.2 µM): -5% | growth inhibition ([12]; at 3.7 µM): -3% | growth inhibition ([12]; at 11.0 µM): -3% | growth inhibition ([12]; at 33.0 µM): -6% | growth inhibition ([12]; at 100.0 µM): 2% | growth inhibition [14, 16]: -12% | growth inhibition [14, 17]: -9% | growth inhibition ([14]; at 50.0 µM): -0.55% | growth inhibition ([15]; at 1.2 µM): -18% | growth inhibition ([15]; at 3.7 µM): -6% | growth inhibition ([15]; at 11.0 µM): -19% | growth inhibition ([15]; at 33.0 µM): -8% | growth inhibition ([15]; at 100.0 µM): -10%
